Inconclusive results are not listed. Active and inactive are the calls of the source. Unless noted, calls follow the shape of the full dose curve.
Key:
[1] = qHTS assay to identify small molecule agonists of the vitamin D receptor (VDR) signaling pathway - cell viability counter screen (AID 743224; active = well fitted curve in the direction sought with a large enough effect in the repeat runs; an effect the other way counts as inactive or inconclusive; also: series mostly up to about 63 µM; % is scaled to controls: 0 for no effect and ±100 for the full control effect; nearly all actives have a fitted effect of over 50% in size)
Outline: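 Cells: VDR-bla, 2,000/well, settled 4 h. Treatment: compounds in DMSO, 16 h, 37C/5% CO2. Readout: CellTiter-Glo luminescence after 30 min RT.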

[2] = qHTS assay to identify small molecule antagonists of the vitamin D receptor (VDR) signaling pathway - cell viability counter screen (AID 743225; active = well fitted curve in the direction sought with a large enough effect in the repeat runs; an effect the other way counts as inactive or inconclusive; also: % is scaled to controls: 0 for no effect and ±100 for the full control effect; nearly all actives have a fitted effect of over 50% in size)
Outline: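 Read-out: CellTiter-Glo luminescence measured 30 min after reagent addition at room temperature. Cells were VDR-bla HEK 293T exposed 16 h at 37C, 5% CO2, to compound with 3 nM final calcitriol agonist.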

[3] = qHTS assay to identify small molecule agonists of the NFkB signaling pathway - cell viability counter screen (AID 1159515); also: series mostly up to about 61 µM; % is scaled to controls: 0 for no effect and ±100 for the full control effect; nearly all actives have a fitted effect of over 55% in size
Outline: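 Cells are seeded (2,000 NFkB-bla ME-180 per well), rested overnight, and dosed with DMSO-dissolved compounds for 5 hr at 37 C. Viability is then read by CellTiter-Glo luminescence after 30 min at room temperature.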

[4] = qHTS assay to identify small molecule agonists of the endoplasmic reticulum stress response signaling pathway (AID 1159516; active = well fitted activation curve with a large enough effect in the signal ratio in the repeat runs, not every such curve was filed as active; the % refers to the signal ratio; also: % is scaled to controls: 0 for no effect and ±100 for the full control effect)
Outline: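 Cells are seeded at 1,500 per well and incubated overnight. Compounds in DMSO are added for 5 hr at 37 C, then beta-lactamase FRET substrate for 2 hr at room temperature, and fluorescence at 460 and 530 nm is measured.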

[5] = qHTS assay to identify small molecule agonists of the endoplasmic reticulum stress response signaling pathway - cell viability counter screen (AID 1159517);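 also: HeLa cells carrying an ER stress response element beta-lactamase reporter; series mostly up to about 61 µM; % is scaled to controls: 0 for no effect and ±100 for the full control effect; nearly all actives have a fitted effect of over 50% in size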
Outline: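 Steps: seed 1,500 ESRE-bla HeLa cells per well; incubate overnight at 37 C, 5% CO2; add compounds in DMSO for 5 hr; run FRET substrate 2 hr RT; add CellTiter-Glo, wait 30 min, read luminescence.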

[6] = qHTS assay to identify small molecule antagonists of the retinoid-related orphan receptor gamma (ROR-gamma) signaling pathway - cell viability counter screen (AID 1159520; active = well fitted curve in the direction sought with a large enough effect in the repeat runs; an effect the other way counts as inactive or inconclusive; also: % is scaled to controls: 0 for no effect and ±100 for the full control effect; nearly all actives have a fitted effect of over 50% in size)
Outline: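 Tet-on ROR gamma CHO cells were given compounds for 2 hr, then doxycycline hyclate at 1 uM final, and incubated 16 hr at 37 C. Viability was measured as ATP content by CellTiter-Glo luminescence.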

[7] = biological target: Nuclear receptor ROR-gamma (Homo sapiens) (UniProt P51449); test: qHTS assay to identify small molecule antagonists of the retinoid-related orphan receptor gamma (ROR-gamma) signaling pathway (AID 1159521; active = well fitted curve in the direction sought with a large enough effect in the repeat runs; an effect the other way counts as inactive or inconclusive)
Outline: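 CHO Tet-on RORγ, RORE-luc reporter. Cpd 2 h pre-incubation, then dox hyclate 1 uM final, 16 h, 37 C/5% CO2. ONE-Glo luminescence; decrease = antagonist.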

[8] = qHTS assay to identify small molecule agonists of the AP-1 signaling pathway - cell viability counter screen (AID 1159525); also: nearly all actives have a fitted effect of over 55% in size
Outline: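 Same-well cytotoxicity counter screen of the Tox21 10K library in ME-180 cells. The readout is ATP-dependent luminescence after 5 h compound treatment. Data are normalised to DMSO and tetra n-octyl ammonium bromide controls.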

[9] = qHTS assay to identify small molecule agonists of the AP-1 signaling pathway (AID 1159526); also: % is scaled to controls: 0 for no effect and ±100 for the full control effect
[10] = biological target: Retinoic acid receptor RXR-alpha (Homo sapiens) (UniProt P19793); test: qHTS assay to identify small molecule agonists of the RXR signaling pathway (AID 1159527); also: % is scaled to controls: 0 for no effect and ±100 for the full control effect; nearly all actives have a fitted effect of over 35% in size
Outline: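 Read-out: beta-lactamase FRET ratio (405 nm excitation, 460 and 530 nm emission) after 2 hr substrate loading at room temperature. Cells were RXR-alpha-UAS-bla HEK 293T treated with compounds for 16 hr in 2% charcoal-stripped FBS medium.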

Sequence of Retinoic acid receptor RXR-alpha (Homo sapiens) (P19793 whole entry, looked up): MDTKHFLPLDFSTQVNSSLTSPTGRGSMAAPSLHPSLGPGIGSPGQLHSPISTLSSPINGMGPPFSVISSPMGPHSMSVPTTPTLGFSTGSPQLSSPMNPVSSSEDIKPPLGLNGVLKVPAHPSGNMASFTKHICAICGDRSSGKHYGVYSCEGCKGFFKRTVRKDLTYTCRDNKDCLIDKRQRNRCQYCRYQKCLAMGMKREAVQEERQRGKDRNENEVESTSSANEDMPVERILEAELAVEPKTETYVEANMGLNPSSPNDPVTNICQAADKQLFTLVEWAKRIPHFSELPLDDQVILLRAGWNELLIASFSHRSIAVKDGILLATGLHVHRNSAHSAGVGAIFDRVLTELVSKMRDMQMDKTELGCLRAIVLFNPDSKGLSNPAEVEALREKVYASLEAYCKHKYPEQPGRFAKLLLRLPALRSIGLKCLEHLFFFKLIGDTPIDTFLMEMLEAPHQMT

C=CCON/C(CCC)=C1\C(=O)CC(C)(C)C(C(=O)OC)=C1O
inactive: outcome [1] | outcome [2] | outcome [3] | Potency [4] | outcome [5] | outcome [6] | outcome [7] | outcome [8] | Potency [9]

CCCCN(CCCC)CCCCCCN(CCCC)CCCC
inactive: outcome [2] | outcome [3] | Potency [4] | outcome [5] | outcome [6] | outcome [7] | outcome [8] | Potency [9]

CC[C@@]1(c2ccccc2)NC(=O)N(C)C1=O
inactive: outcome [2] | outcome [3] | Potency [4] | outcome [5] | outcome [6] | outcome [7] | outcome [8] | Potency [9] | Potency [10]

CC(C)c1cc(C(C)C)cc(C(C)C)c1
inactive: outcome [1] | outcome [2] | outcome [3] | Potency [4] | outcome [5] | outcome [6] | outcome [7] | outcome [8] | Potency [9]

O=C(O)P(=O)(O)O
inactive: outcome [1] | outcome [2] | outcome [3] | Potency [4] | outcome [5] | outcome [6] | outcome [7] | outcome [8] | Potency [9]

CC(=O)Nc1ccc(OCCOCCOc2ccc(NC(C)=O)cc2)cc1
inactive: outcome [2] | outcome [3] | Potency [4] | outcome [5] | outcome [6] | outcome [7] | outcome [8] | Potency [9] | Potency [10]

CCCC(=O)C(CC)Sc1ccoc1C (configuration not stated)
inactive: outcome [1] | outcome [2] | outcome [3] | Potency [4] | outcome [5] | outcome [6] | outcome [7] | outcome [8] | Potency [9]

COc1cc(NS(=O)(=O)c2ccc(N)cc2)ncn1
inactive: outcome [2] | outcome [3] | Potency [4] | outcome [5] | outcome [6] | outcome [7] | outcome [8] | Potency [9] | Potency [10]

CC(C)C[P+](C)(CC(C)C)CC(C)C
inactive: outcome [1] | outcome [2] | outcome [3] | Potency [4] | outcome [5] | outcome [6] | outcome [7] | outcome [8] | Potency [9]

CCOC(=O)c1ccc(N(C)C)cc1
inactive: outcome [1] | outcome [2] | outcome [3] | Potency [4] | outcome [5] | outcome [6] | outcome [7] | outcome [8] | Potency [9]

C=CCn1cc[n+](C)c1
inactive: outcome [1] | outcome [2] | outcome [3] | Potency [4] | outcome [5] | outcome [6] | outcome [7] | outcome [8] | Potency [9]

Cc1ccc(O)c(C(=O)c2ccccc2)c1
inactive: outcome [1] | outcome [3] | Potency [4] | outcome [6] | outcome [7] | outcome [8] | Potency [9] | Potency [10]

C=CC(=O)OCC[N+](C)(C)C
inactive: outcome [2] | outcome [3] | Potency [4] | outcome [5] | outcome [6] | outcome [7] | outcome [8] | Potency [9]

Cc1cc2c(cc1CC(=O)c1sccc1S(=O)(=O)Nc1onc(C)c1Cl)OCO2
inactive: outcome [1] | outcome [2] | outcome [3] | Potency [4] | outcome [5] | outcome [6] | outcome [7] | outcome [8] | Potency [9]

CCOc1ccccc1OCCN[C@H](C)Cc1ccc(OC)c(S(N)(=O)=O)c1
inactive: outcome [2] | outcome [3] | Potency [4] | outcome [5] | outcome [6] | outcome [7] | outcome [8] | Potency [9] | Potency [10]

C=CC(=O)CC
inactive: outcome [1] | outcome [2] | outcome [3] | Potency [4] | outcome [5] | outcome [6] | outcome [7] | outcome [8] | Potency [9]

CC12CCCC=C1C(=O)OC2=O (configuration not stated)
inactive: outcome [2] | outcome [3] | Potency [4] | outcome [5] | outcome [6] | outcome [7] | outcome [8] | Potency [9]

CC(C)C(=O)Nc1cccc(C2CN3CCSC3=N2)c1 (configuration not stated)
inactive: outcome [1] | outcome [3] | Potency [4] | outcome [6] | outcome [7] | outcome [8] | Potency [9] | Potency [10]

CC/C=C\CCOC(=O)c1ccccc1
inactive: outcome [1] | outcome [2] | outcome [3] | Potency [4] | outcome [6] | outcome [7] | outcome [8] | Potency [9] | Potency [10]

CN(C)CCC[C@@]1(c2ccc(F)cc2)OCc2cc(C#N)ccc21
inactive: outcome [1] | outcome [2] | outcome [3] | Potency [4] | outcome [6] | outcome [7] | outcome [8] | Potency [9] | Potency [10]

CC(C)(C)c1ccc(N)cc1
inactive: outcome [1] | outcome [2] | outcome [3] | Potency [4] | outcome [6] | outcome [7] | outcome [8] | Potency [9] | Potency [10]

CC(=O)c1c(C)cc(C(C)(C)C)cc1C
inactive: outcome [1] | outcome [2] | outcome [3] | Potency [4] | outcome [6] | outcome [7] | outcome [8] | Potency [9] | Potency [10]

N=C(N)N1CCc2ccccc2C1
inactive: activity change, negative = cytotoxicity [1] -1.18% [at 5.95 µM] | activity, negative = cytotoxic [3] 6.23% [at 6.95 µM] | activation [4] 1.42% [at 6.95 µM] | activity, negative = cytotoxicity [6] 7.51% [at 8.39 µM] | activity change, negative = inhibition [7] -0.777% [at 8.39 µM] | viability change, negative = cytotoxic [8] 6.37% [at 6.97 µM] | activation [9] -0.863% [at 6.97 µM] | activation [10] 5.64% [at 6.98 µM]

CCCCN=C(N)N=C(N)N
inactive: outcome [1] | outcome [2] | outcome [3] | Potency [4] | outcome [6] | outcome [7] | outcome [8] | Potency [9] | Potency [10]

CC(O)C(CO)C(C)O (configuration not stated)
inactive: outcome [1] | outcome [2] | outcome [3] | Potency [4] | outcome [6] | outcome [7] | outcome [8] | Potency [9] | Potency [10]

COC(=O)c1ccc(NC(C)=O)cc1OC
inactive: outcome [1] | outcome [2] | outcome [3] | Potency [4] | outcome [6] | outcome [7] | outcome [8] | Potency [9] | Potency [10]

CC(=O)OCC(=O)[C@@]1(O)CC[C@H]2[C@@H]3CCC4=CC(=O)C=C[C@]4(C)[C@H]3[C@@H](O)C[C@@]21C
inactive: outcome [1] | outcome [2] | outcome [3] | Potency [4] | outcome [6] | outcome [7] | outcome [8] | Potency [9] | Potency [10]
